# Experimental data taken from PMC4336329 (PLoS ONE, 2015).
# About 14,000 (4.5%) of roughly 310,000 compounds showed an effect of 50% or more. Effects have a minus sign here. Shown is part of a subset that was picked to be rich in strong results.
# Target: human ether-à-go-go-related gene (hERG) potassium channel (human, UniProt Q12809)
# Assay: primary screen, population patch clamp on CHO cells stably expressing hERG; higher = less effect of the substance
# 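Also: peak tail current of the secondary pulse compared with the same well before compound.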
# Chain of human ether-à-go-go-related gene (hERG) potassium channel (Q12809 whole entry, looked up): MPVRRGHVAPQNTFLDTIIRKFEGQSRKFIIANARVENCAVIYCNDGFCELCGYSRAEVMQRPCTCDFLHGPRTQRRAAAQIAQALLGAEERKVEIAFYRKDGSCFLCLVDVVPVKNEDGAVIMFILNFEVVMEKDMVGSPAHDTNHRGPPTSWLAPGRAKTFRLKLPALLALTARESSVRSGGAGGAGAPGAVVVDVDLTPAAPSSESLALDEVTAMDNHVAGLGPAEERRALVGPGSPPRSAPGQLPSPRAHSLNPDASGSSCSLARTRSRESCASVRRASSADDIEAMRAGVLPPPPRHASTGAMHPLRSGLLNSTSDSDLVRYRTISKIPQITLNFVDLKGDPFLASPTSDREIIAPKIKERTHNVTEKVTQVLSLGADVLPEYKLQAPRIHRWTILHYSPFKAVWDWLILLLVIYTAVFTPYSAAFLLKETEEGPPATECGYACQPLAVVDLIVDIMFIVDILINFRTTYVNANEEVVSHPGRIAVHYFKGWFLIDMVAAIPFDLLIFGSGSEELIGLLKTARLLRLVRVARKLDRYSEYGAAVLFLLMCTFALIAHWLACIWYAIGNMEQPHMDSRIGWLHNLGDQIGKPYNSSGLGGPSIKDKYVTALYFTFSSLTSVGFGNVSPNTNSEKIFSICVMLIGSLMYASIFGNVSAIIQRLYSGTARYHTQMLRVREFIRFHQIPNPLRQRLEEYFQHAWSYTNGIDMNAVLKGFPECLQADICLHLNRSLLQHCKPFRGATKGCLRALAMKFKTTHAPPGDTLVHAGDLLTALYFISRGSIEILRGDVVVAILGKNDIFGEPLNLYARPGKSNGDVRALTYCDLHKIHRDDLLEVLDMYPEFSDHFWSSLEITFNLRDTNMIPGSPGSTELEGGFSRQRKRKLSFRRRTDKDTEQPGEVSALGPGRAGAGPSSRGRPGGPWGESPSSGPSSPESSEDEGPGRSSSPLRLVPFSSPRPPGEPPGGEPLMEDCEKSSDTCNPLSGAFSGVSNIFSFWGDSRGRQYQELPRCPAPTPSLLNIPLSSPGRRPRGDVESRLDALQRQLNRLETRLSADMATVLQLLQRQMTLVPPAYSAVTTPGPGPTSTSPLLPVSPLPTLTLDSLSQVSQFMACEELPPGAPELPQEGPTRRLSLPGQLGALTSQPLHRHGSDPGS
row,Compound,"hERG current change (%, negative = inhibition) at 10uM [%]"
1,CCOC(=O)N1CCN(CC(=O)Nc2c(C(=O)OC)[nH]c3ccccc23)CC1,-10.2
2,CCOc1ccc(C(=O)N[C@H](C(=O)Nc2ccccc2OC)C(C)C)cc1,-28.7
3,COc1ccc(N(CC(=O)NCc2cccnc2)S(=O)(=O)c2ccccc2)c(OC)c1,-8.52
4,COc1ccc(/C=C/C(=O)N2CCN(C)CC2)cc1OC,6.7
5,CN(C)C(C)(C)/C=C/C(O)(c1ccccc1)c1ccccc1,-36.6
6,CC(C)(C)OC(=O)N1CCC(c2c(C(=O)N3CCN(C(=O)c4ccco4)CC3)cnn2-c2cccc(Cl)c2)CC1,-65.6
7,CN(C)c1nc(N)c([N+](=O)[O-])c(N2CCCCCC2)n1,2.69
8,COc1ccc(N2CCN(CCNC(=O)Nc3cc(Cl)ccc3Cl)CC2)cc1,15.6
9,Cc1cc(NCc2ccccn2)ccc1Br,-16.5
10,Cc1nc2ccccc2n1/N=C/c1ccc([N+](=O)[O-])s1,-12.3
11,Cc1ccccc1C1=NCC(=S)Nc2ccc(Cl)cc21,0.98
12,C=CCSc1nnc2nc3c(nn12)c1cc(C)ccc1n3CC=C,-55.1
13,CC(=O)Nc1ccc(SC[C@H](CC(C)C)N2CCN(CCc3ccccc3)CCC2=O)cc1,-59.1
14,Cl.OC(COCc1ccc(Cl)cc1)CN1CCCCC1 (centres unmarked),-35.8
15,Cl.OCCCCNCc1ccc(OCc2ccc(Cl)cc2Cl)cc1,-51.6
16,CCc1ccc(Nc2n[n+](-c3ccccc3)c(/C=C/c3ccccc3)s2)cc1.[Cl-],-69
17,COc1cccc(CN2CCN(C(=O)c3cccs3)CC2)c1OC,-4.33
18,COCC(=O)Nc1nc2n(n1)C(c1ccc(Cl)cc1)CC(c1ccc(OC)cc1)N2 (centres unmarked),-73.8
19,CC(NCc1ccc(Cl)c(Cl)c1)C(O)c1ccccc1.Cl (centres unmarked),-0.311
20,Cn1c(=O)cc(SCC(=O)NCc2ccc(F)cc2)c2ccccc21,-17.4
21,CCCn1cc(SCC(=O)NCC2CCCO2)c2ccccc21 (centres unmarked),4.17
22,COC(=O)CSc1ccc2nnc(CCNS(=O)(=O)c3ccccc3)n2n1,24.3

row,Compound,"hERG current change (%, negative = inhibition) at 10uM [%]"
1,COc1ccccc1N1CCN(C2CCCN(C(=O)c3cc(C)oc3C)C2)CC1 (centres unmarked),-3.28
2,COc1cc(C(=O)N2CCC(O)(c3ccccc3)CC2)cc(OC)c1OC,14.7
3,CCC(C)(C)n1nnnc1C(c1cccnc1)N1CCCc2ccccc21 (centres unmarked),-19.6
4,O=C(c1cccs1)N1CCCC(N2CCN(c3ccc(F)cc3)CC2)C1 (centres unmarked),-65.7
5,CCOc1ccc(C(=O)NCC(=O)NC(C)c2ccc(-n3ccnc3)cc2)cc1OCC (centres unmarked),-77.4
6,COCCn1nnnc1C(c1cccs1)N1CCN(c2nc3ccccc3s2)CC1 (centres unmarked),-25.3
7,O=C(CCN1C(=O)[C@@H]2Cc3ccccc3CN2C1=O)NCc1ccccc1,-12
8,CCOC(=O)C1CCN(C(=O)Cn2c(=O)c3cccn3c3cccnc32)CC1,3.76
9,COc1ccc(C(=O)C2CCCN(Cc3sc(N4CCCC4)nc3Cl)C2)c(OC)c1 (centres unmarked),-49.7
10,Cc1nc2ccc(Cl)cc2c(=O)n1-c1ccccc1Cl,5.06
11,CC(C)Oc1cccc(C(=O)Nc2ccc(NC(=O)c3ccco3)cc2)c1,6.06
12,Cc1nn(Cc2ccccc2Cl)c2sc(C(=O)NCCCn3ccnc3)cc12,-82.6
13,O=C(Nc1ccc(Cl)cc1)OC1CN2CCC1CC2 (centres unmarked),-40.6
14,O=C(c1ccc(NS(=O)(=O)c2cccc3cccnc23)cc1)N1CCCCC1,12
15,O=P1(NCCCn2cc[n+](Cc3nc4ccccc4[nH]3)c2)C=C(c2ccccc2)OC(c2ccccc2)=C1.[Cl-],-63
16,Cc1ccc(NC(=O)N(Cc2cccnc2)Cc2ccco2)cc1C,-27.2
17,Cc1nn2c3ccccc3n(CC(=O)c3cccs3)c2nc1=O,1.78
18,COc1cc(C(=O)N2CCN(C(=O)COc3ccc4ccccc4c3)CC2)cc(OC)c1OC,-73
19,COc1cc2nc(SCC(N)=O)n(CCC3=CCCCC3)c(=O)c2cc1OC,-10.9
20,CC(C)n1cc(CN2CCC(Oc3ccc(C(=O)N4CCCC4)cc3)CC2)cn1,-9.96
21,CCCCCCC1NC(C(=O)O)CS1 (centres unmarked),-0.451
22,O=C(O)c1cn(-c2ccccc2)nc1-c1ccc(F)cc1,23.6
